Data published in PubChem BioAssay AID1159580 (chemical genetic matrix, 2015).
Among all 5,500 compounds or so, about 2,000 (36%) were called active. Inconclusive results (about 18%) are left out. No stated cut-off is given here; in the data, active means normalized growth mostly below about 0.91 (no sharp cut-off); inconclusive means no clear call, values can overlap the other calls; inactive means mostly above about 0.92. Some of the results follow. Where a SMILES comes first, the peptide text is derived from it.

Assay: chemical genetic growth profiling, strain panel (AID 1159580);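 further: tested at 20 µM; growth read once vehicle control cultures reached saturation at 30 °C; 1 = growth at the plate median or of vehicle wells; lower values mean less growth of the strain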
Conditions: growth OD
[1] = S. cerevisiae deletion strains, locus YAL013W, strain DEP1, active compounds read low
[2] = S. cerevisiae deletion strains, locus YBR021W, strain FUR4, active compounds read low
[3] = S. cerevisiae deletion strains, locus YBR229C, strain ROT2, active compounds read low
[4] = S. cerevisiae deletion strains, locus YCL029C, strain bik1, active compounds read low
[5] = S. cerevisiae deletion strains, locus YDL035C, strain GPR1, active compounds read low
[6] = S. cerevisiae deletion strains, locus YDL074C, strain BRE1, active compounds read low
[7] = S. cerevisiae deletion strains, locus YDL101C, strain DUN1, active compounds read low
[8] = S. cerevisiae deletion strains, locus YDL185W, strain tfp1, active compounds read low
[9] = S. cerevisiae deletion strains, locus YDL192W, strain arf1, active compounds read low
[10] = S. cerevisiae deletion strains, locus YDR101C, strain arx1, active compounds read low
[11] = S. cerevisiae deletion strains, locus YDR162C, strain NBP2, active compounds read low
[12] = S. cerevisiae deletion strains, locus YDR318W, strain mcm21, active compounds read low
[13] = S. cerevisiae deletion strains, locus YDR388W, active compounds read low
[14] = S. cerevisiae deletion strains, locus YDR502C, strain sam2, active compounds read low
[15] = S. cerevisiae deletion strains, locus YER110C, active compounds read low
[16] = S. cerevisiae deletion strains, locus YER155C, strain BEM2, active compounds read low
[17] = S. cerevisiae deletion strains, locus YER167W, strain BCK2, active compounds read low
[18] = S. cerevisiae deletion strains, locus YGL078C, strain dbp3, active compounds read low
[19] = S. cerevisiae deletion strains, locus YGL086W, strain mad1, active compounds read low
[20] = S. cerevisiae deletion strains, locus YGL248W, strain PDE1, active compounds read low
[21] = S. cerevisiae deletion strains, locus YGR078C, strain PAC10, active compounds read low
[22] = S. cerevisiae deletion strains, locus YGR135W, strain pre9, active compounds read low
[23] = S. cerevisiae deletion strains, locus YGR252W, strain gcn5, active compounds read low
[24] = S. cerevisiae deletion strains, locus YHR079C, strain IRE1 (second series), active compounds read low
[25] = S. cerevisiae deletion strains, locus YHR094C, strain hxt1, active compounds read low
[26] = S. cerevisiae deletion strains, locus YHR129C, strain ARP1, active compounds read low
[27] = S. cerevisiae deletion strains, locus YHR200W, strain rpn10, active compounds read low
[28] = S. cerevisiae deletion strains, locus YIL066C, strain RNR3, active compounds read low
[29] = S. cerevisiae deletion strains, locus YIL073C, strain SPO22, active compounds read low
[30] = S. cerevisiae deletion strains, locus YIR030C, strain dcg1, active compounds read low
[31] = S. cerevisiae deletion strains, locus YJL095W, strain BCK1, active compounds read low
[32] = S. cerevisiae deletion strains, locus YJL134W, strain LCB3, active compounds read low
[33] = S. cerevisiae deletion strains, locus YJL168C, strain set2, active compounds read low
[34] = S. cerevisiae deletion strains, locus YJL187C, strain SWE1 (second series), active compounds read low
[35] = S. cerevisiae deletion strains, locus YKL009W, strain mrt4, active compounds read low
[36] = S. cerevisiae deletion strains, locus YKL068W, active compounds read low
[37] = S. cerevisiae deletion strains, locus YKL085W, strain MDH1 (second series), active compounds read low
[38] = S. cerevisiae deletion strains, locus YKL085W, strain MDH1, active compounds read low
[39] = S. cerevisiae deletion strains, locus YKL190W, strain CNB1, active compounds read low
[40] = S. cerevisiae deletion strains, locus YKR001C, strain vps1, active compounds read low
[41] = S. cerevisiae deletion strains, locus YLR039C, strain RIC1, active compounds read low
[42] = S. cerevisiae deletion strains, locus YLR058C, strain SHM2, active compounds read low
[43] = S. cerevisiae deletion strains, locus YLR102C, strain apc9, active compounds read low
[44] = S. cerevisiae deletion strains, locus YLR268W, strain sec22, active compounds read low
[45] = S. cerevisiae deletion strains, locus YLR330W, strain CHS5, active compounds read low
[46] = S. cerevisiae deletion strains, locus YLR342W, strain FKS1 (second series), active compounds read low
[47] = S. cerevisiae deletion strains, locus YLR371W, strain rom2, active compounds read low
[48] = S. cerevisiae deletion strains, locus YLR418C, strain cdc73, active compounds read low
[49] = S. cerevisiae deletion strains, locus YML016C, strain PPZ1, active compounds read low
[50] = S. cerevisiae deletion strains, locus YML032C, strain rad52, active compounds read low
[51] = S. cerevisiae deletion strains, locus YML124C, strain tub3, active compounds read low
[52] = S. cerevisiae deletion strains, locus YMR078C, strain ctf18, active compounds read low
[53] = S. cerevisiae deletion strains, locus YMR223W, strain ubp8, active compounds read low
[54] = S. cerevisiae deletion strains, locus YMR307W, strain GAS1, active compounds read low
[55] = S. cerevisiae deletion strains, locus YNL067W, strain RPL9B, active compounds read low
[56] = S. cerevisiae deletion strains, locus YNL153C, strain GIM3, active compounds read low
[57] = S. cerevisiae deletion strains, locus YNL233W, strain BNI4, active compounds read low
[58] = S. cerevisiae deletion strains, locus YNL250W, strain rad50, active compounds read low
[59] = S. cerevisiae deletion strains, locus YNL271C, strain bni1, active compounds read low
[60] = S. cerevisiae deletion strains, locus YNL298W, strain CLA4, active compounds read low
[61] = S. cerevisiae deletion strains, locus YNL307C, strain MCK1, active compounds read low
[62] = S. cerevisiae deletion strains, locus YNR052C, strain pop2, active compounds read low
[63] = S. cerevisiae deletion strains, locus YOL012C, strain htz1
[64] = S. cerevisiae deletion strains, locus YOL147C, strain pex11, active compounds read low
[65] = S. cerevisiae deletion strains, locus YOR061W, strain CKA2, active compounds read low
[66] = S. cerevisiae deletion strains, locus YOR069W, strain VPS5, active compounds read low
[67] = S. cerevisiae deletion strains, locus YOR136W, strain idh2, active compounds read low
[68] = S. cerevisiae deletion strains, locus YOR144C, strain elg1, active compounds read low
[69] = S. cerevisiae deletion strains, locus YOR184W, strain ser1, active compounds read low
[70] = S. cerevisiae deletion strains, locus YOR316C, strain cot1, active compounds read low
[71] = S. cerevisiae deletion strains, locus YPR119W, strain clb2, active compounds read low
[72] = S. cerevisiae deletion strains, locus YPR141C, strain kar3, active compounds read low
[73] = S. cerevisiae deletion strains, locus YPR163C, strain tif3, active compounds read low
[74] = S. cerevisiae deletion strains, locus YPR167C, strain met16, active compounds read low
[75] = S. cerevisiae deletion strains, strain wtn01, active compounds read low
[76] = S. cerevisiae deletion strains, locus YGR229C, strain SMI1, active compounds read low
[77] = S. cerevisiae deletion strains, locus YJR075W, strain HOC1, active compounds read low
[78] = S. cerevisiae deletion strains, locus YNL322C, strain KRE1, active compounds read low
[79] = S. cerevisiae deletion strains, locus YPL241C, strain CIN2, active compounds read low

Measured: normalized growth

COc1cc2c(cc1O)C(Cc1ccc(O)cc1)N(C)CC2 (stereo not given)
inactive: [1] 1.01 | [2] 1.02 | [3] 1.02 | [4] 1 | [5] 1.05 | [6] 1.06 | [7] 1.02 | [8] 1.01 | [9] 1.02 | [10] 1.01 | [11] 1.05 | [12] 1.01 | [13] 1.01 | [14] 0.979 | [15] 0.977 | [16] 1.01 | [17] 1.02 | [18] 0.984 | [19] 1.01 | [20] 1.03 | [21] 1.02 | [22] 0.981 | [23] 0.923 | [24] 0.991 | [25] 0.982 | [26] 1.02 | [27] 0.986 | [28] 1.03 | [29] 0.998 | S. cerevisiae deletion strains, locus YIL125W, strain kgd1, active compounds read low 1.01 | [30] 1 | [31] 1.03 | [32] 1.02 | [33] 0.998 | [34] 1.02 | [35] 1.02 | [36] 0.998 | [37] 1.01 | [38] 1.01 | [39] 1.02 | [40] 1.01 | [41] 1.05 | [42] 1.04 | [43] 0.977 | [44] 1.03 | [45] 1.02 | [46] 1.07 | [47] 1.01 | [48] 1.01 | [49] 1.02 | [50] 1.01 | [51] 0.999 | [52] 0.994 | [53] 0.993 | [54] 1.12 | [55] 1.01 | [56] 1.01 | [57] 1.01 | [58] 1 | [59] 1.01 | [60] 1.01 | [61] 0.994 | [62] 0.982 | [63] 0.669 | [64] 1 | [65] 1.03 | [66] 1.01 | [67] 0.972 | [68] 0.996 | [69] 1.05 | [70] 0.989 | [71] 0.991 | [72] 1.01 | [73] 0.998 | [74] 0.973 | [75] 1.01

O=c1ccn([C@@H]2O[C@H](COP(=O)(O)OP(=O)(O)O)[C@@H](O)[C@H]2O)c(=O)[nH]1
inactive: S. cerevisiae deletion strains, locus YAL040C, strain CLN3, active compounds read low 0.981 | S. cerevisiae deletion strains, locus YCL061C, strain MRC1 (second series), active compounds read low 0.991 | S. cerevisiae deletion strains, locus YDR363W, strain ESC2, active compounds read low 0.981 | S. cerevisiae deletion strains, locus YER002W, strain NOP16, active compounds read low 0.995 | [76] 0.972 | [77] 0.976 | [54] 0.985 | [56] 0.983 | S. cerevisiae deletion strains, locus YNL175C, strain NOP13, active compounds read low 0.988 | S. cerevisiae deletion strains, locus YNL197C, strain WHI3, active compounds read low 0.967 | S. cerevisiae deletion strains, locus YNL224C, strain SQS1, active compounds read low 0.992 | [78] 0.971 | S. cerevisiae deletion strains, locus YOR083W, strain WHI5 (second series), active compounds read low 0.992 | [79] 1

NCCCCC(N)C(=O)NC(Cc1ccc(O)cc1)C(=O)NC(CCCCN)C(=O)O (stereo not drawn) (H-Lys-Tyr-Lys-OH; configuration not given here)
inactive: [1] 1.01 | [2] 1 | [3] 1.01 | [4] 0.983 | [5] 1.01 | [6] 1.06 | [7] 1.02 | S. cerevisiae deletion strains, locus YDL134C, strain PPH21, active compounds read low 1.01 | [8] 0.971 | [9] 0.984 | [10] 1.01 | S. cerevisiae deletion strains, locus YDR150W, strain NUM1, active compounds read low 0.999 | [11] 1.04 | [12] 0.983 | [13] 1.01 | [14] 1 | S. cerevisiae deletion strains, locus YEL061C, strain CIN8, active compounds read low 0.996 | [15] 0.987 | [16] 0.985 | [17] 0.995 | [18] 0.988 | [19] 0.963 | [20] 1.01 | [21] 1.04 | [22] 0.999 | [76] 1.05 | [23] 0.958 | S. cerevisiae deletion strains, locus YHR030C, strain SLT2, active compounds read low 0.996 | [24] 1 | [25] 0.982 | [26] 1.01 | [27] 0.984 | [28] 1.02 | [29] 0.948 | [30] 0.995 | [31] 1.07 | [32] 0.997 | [33] 1.02 | [34] 1.01 | S. cerevisiae deletion strains, locus YJR043C, strain POL32, active compounds read low 0.996 | [77] 1.1 | [35] 0.958 | [36] 0.987 | [37] 1.04 | [38] 1.04 | [39] 1.01 | [40] 0.979 | [41] 1.04 | [42] 0.999 | [43] 1 | S. cerevisiae deletion strains, locus YLR262C, strain YPT6, active compounds read low 1 | [44] 1.01 | [45] 0.987 | [46] 1.01 | [47] 0.983 | [48] 1.04 | [49] 1 | [50] 0.976 | [51] 0.99 | [52] 0.982 | [53] 0.981 | S. cerevisiae deletion strains, locus YMR263W, strain SAP30, active compounds read low 1.05 | [54] 1.07 | [55] 1.04 | S. cerevisiae deletion strains, locus YNL128W, strain TEP1, active compounds read low 1.05 | [56] 1.05 | [57] 1.04 | [58] 0.981 | [59] 0.99 | [60] 0.987 | [61] 0.993 | [78] 0.998 | [62] 0.99 | S. cerevisiae deletion strains, locus YOL006C, strain TOP1, active compounds read low 1.06 | [63] 0.771 | [64] 0.995 | [65] 1.01 | [66] 1 | [67] 0.998 | [68] 0.989 | [69] 0.966 | [70] 0.99 | S. cerevisiae deletion strains, locus YPL055C, strain LGE1, active compounds read low 1.11 | [79] 1 | [71] 0.998 | [72] 1 | [73] 0.982 | [74] 0.997 | [75] 1.03 | S. cerevisiae strains, strain wild type, active compounds read low 1.01
